What all share (assay): NCI-60 one-dose screen, 48 h (100 = growth as untreated, 0 = no growth, -100 = all killed)
The test system of assay [1] is SK-MEL-2 melanoma. The following applies: 10 µM unless noted.
Assay [2] concerns EKVX NSCLC. The following applies: 10 µM unless noted.
Assay [3] relates to SN12C renal. As to conditions: 10 µM unless noted.
Assay [4] relates to UO-31 renal. As to conditions: 10 µM unless noted.
Assay [5] concerns TK-10 renal. As to conditions: 10 µM unless noted.
Assay [6] relates to ACHN renal. As to conditions: 10 µM unless noted.
The test system of assay [7] is CAKI-1 renal. As to conditions: 10 µM unless noted.
For assay [8], the system named is A498 renal. The following applies: 10 µM unless noted.
Assay [9] relates to CCRF-CEM leukemia. As to conditions: 10 µM unless noted.
Assay [10] relates to MOLT-4 leukemia. The following applies: 10 µM unless noted.
Assay [11] relates to SR leukemia. As to conditions: 10 µM unless noted.
The subject of assay [12] is RPMI-8226 leukemia. The following applies: 10 µM unless noted.
Assay [13] deals with OVCAR-8 ovarian. The following applies: 10 µM unless noted.
Assay [14] deals with OVCAR-5 ovarian. The following applies: 10 µM unless noted.
Assay [15] concerns OVCAR-4 ovarian. As to conditions: 10 µM.
For assay [16], the system named is SK-OV-3 ovarian. The following applies: 10 µM unless noted.
Assay [17] concerns IGROV1 ovarian. As to conditions: 10 µM unless noted.
Assay [18] concerns OVCAR-3 ovarian. The following applies: 10 µM unless noted.
Assay [19] relates to HS 578T breast. The following applies: 10 µM unless noted.
For assay [20], the system named is NCI/ADR-RES ovarian. The following applies: 10 µM unless noted.

The panel holds about 83,000 compounds, 20% with a hit somewhere; the sample as a whole holds those more often.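 Treatment: one concentration, 48 hours, 96-well format. Scoring: percent growth, with anything below 10 considered active.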 Unmarked numbers belong to inactive results. Active and inactive are the calls of the source.

Consider `NNC(=O)c1ccc(C(=O)NN)cc1`, for which the growth in assay [1] was 122%; in [2], 101%; in assay [3], 109%; in assay [4] it was 87.1%; in assay [5], 105%; in [6] it was 111%. In addition, the growth in assay [7] is 105%; in assay [8], 70.2%; in assay [9] it was 94.4%; in assay [10] it was 130%; in [11], 126%; in assay [12], 104%. Further, the growth in assay [13] is 84.9%; in [14] it was 113%; in [15], 127%; in assay [16], 119%; in assay [17], 116%; in assay [18], 112%. The growth in [19] was 97.9%; in [20], 104%.
Regarding `Cc1cc(C)c(O)c(CNCCCCCCNCc2cc(C)cc(C)c2O)c1`, the growth is -61.8% (active) in [1]; 47.9% in assay [2]; 29.8% in [3]; -60.3% (active) in assay [4]; -28% (active) in [5]; -42.3% (active) in assay [6]. Further, the growth in assay [7] is 26.2%; in assay [8] it was 21.4%; in assay [9] it was -19.9% (active); in [10], -28.1% (active); in assay [11] it was -48.3% (active); in assay [12] it was -20.8% (active). Also, the growth is -12.4% (active) in [13]; 13.9% in assay [14]; 46.1% in [15]; 84.9% in [16]; 36.4% in [17]; 22% in assay [18]. Also, the growth in [19] was -44.9% (active); in [20], 8.8% (active).
`OC(c1ccc(Cl)cc1)(c1ccc(Cl)cc1)C(O)(c1ccc(Cl)cc1)c1ccc(Cl)cc1`: the growth was 68.4% in assay [1]; 49% in assay [2]; 29.8% in [3]; 25.7% in assay [4]; 29.1% in assay [5]; 61.8% in assay [6]. Further, the growth in assay [7] is 46.8%; in assay [8] it was 64.4%; in [9], 32.8%; in [10], 22.7%; in assay [11], 25.9%; in assay [12], 30.8%. Moreover, the growth was 56.8% in assay [13]; 71.7% in assay [14]; 44.8% in assay [15]; 35.9% in assay [16]; 19.6% in assay [17]; 40.7% in assay [18]. Besides, the growth in assay [19] was 68.6%; in assay [20], 48.5%.
On to `COc1cc(NCc2ccccc2O)c2ncccc2c1`, for which the growth in assay [1] is 142%; in [2], 82%; in assay [3], 106%; in [4], 75.8%; in [5], 150%; in assay [6], 97.2%. Also, the growth is 8.76% (active) in [7]; 72% in [8]; 91.5% in assay [9]; 88.3% in assay [10]; 82.4% in assay [11]; 46.9% in [12]. Besides, the growth is 102% in assay [13]; 69.6% in assay [14]; 82.3% in assay [15]; 107% in assay [16]; 90.4% in assay [17]; 97.2% in [18]. The values for the growth in [19] and in [20] were 149% and 71.9%, respectively.
For the molecule `COc1ncnc2c(-c3ccccc3)cn(COCc3ccccc3)c12`, the growth in [1] was 34.5%; in [2], 41.4%; in assay [3], 66.6%; in assay [4], 44.2%; in assay [5] it was 43.1%; in assay [6] it was 51%. Further, the growth in [7] is 64.3%; in assay [8], 51.9%; in [9], 41.1%; in assay [10] it was 7.9% (active); in assay [11], 18.2%; in [12], 29.2%. The growth was 26.6% in [13]; 110% in assay [14]; 54.4% in assay [15]; 82.7% in [16]; 71% in assay [17]; 62.8% in assay [18]. Besides, the growth in [19] is 81.2%.
With `O=C1/C(=C/c2ccc(OCc3ccccc3)cc2)Oc2cc(OCCN3CCCCC3)ccc21`, the growth is 112% in assay [1]; 80.5% in assay [2]; 82.4% in [3]; 70.6% in assay [4]; 104% in assay [5]; 89.6% in assay [6]. In addition, the growth in assay [7] is 70.5%; in assay [8] it was 60.9%; in assay [9] it was 73%; in assay [10], 76.1%; in assay [11], 13.3%; in assay [12] it was 54%. The growth is 89.8% in [13]; 88.8% in [14]; 61.2% in [15]; 104% in assay [16]; 87% in assay [17]; 88.1% in assay [18].
As for `CC(C)C1=NOC(=O)C1=Cc1cn(-c2ccccc2)nc1-c1ccc(Cl)cc1`, the growth is 85.6% in [1]; 98.5% in assay [2]; 78.2% in assay [3]; 71.4% in [4]; 83.3% in [5]; 82.6% in assay [6]. In addition, the growth in assay [7] is 65.8%; in assay [8], 91.4%; in assay [9] it was 4.95% (active); in assay [10], -4.85% (active); in [11], -22% (active); in [12], -28.5% (active). The growth is 79.2% in [13]; 99.1% in assay [14]; 98.2% in assay [15]; 106% in [16]; 79.6% in [17]; 86.2% in [18]. Also, the growth in assay [19] was 77.4%; in assay [20], 91.7%.
For `COc1cc2c(=O)[nH]c3cc([N+](=O)[O-])ccc3c2cc1[N+](=O)[O-]`, the growth in [1] is 86.1%; in [2] it was 48.3%; in [3], 52.6%; in assay [4], 19.6%; in [5], 52.1%; in [6], 21.8%. Moreover, the growth is 45.7% in [7]; -2.09% (active) in [8]; 46.5% in assay [9]; 9.72% (active) in [10]; 32.2% in assay [11]; 57.2% in [12]. Moreover, the growth was 45.9% in assay [13]; 74.1% in assay [14]; 54.1% in [15]; 77.4% in assay [16]; 41.5% in assay [17]; 63.7% in [18]. The growth in [19] is 66.6%; in [20], 48.7%.

The values are drawn from PubChem BioAssay (NCI).
